Measured values: PubChem BioAssay AID651717 (Broad Institute, 2012)
Hit rate of the full screen: of about 1,200 compounds, about 950 (79%) were called active.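 Rule for the calls: active = signal rises and fitted curve reaches 40% activity at or below the top valid tested dose, in every replicate test; inconclusive = replicate tests give mixed calls; inactive = the rest, including activity in the opposite direction.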 So high a share suggests a set chosen from earlier hits. Only a sample is shown. Entries with a potency or affinity are not part of this list.

Test: Bmi1-luciferase reporter activators in mESC, dose response, esBAF inhibitor project, mouse embryonic stem cells, cherry-pick (AID 651717);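 note: luciferase knocked into Bmi1 locus with EF-1a renilla as cell number control; rising ratio signals esBAF inhibition which derepresses Bmi1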
Details: firefly/renilla ratio, 24 h, active compounds read high; at 35 µM unless noted

Compound | max activity
COc1ccc(-c2cc(C(=O)N3CCCCCC3)no2)cc1OC | 32.3% (inactive)
CS(=O)(=O)NN1C(=O)c2ccccc2NC1c1cc2ccccc2nc1Cl (stereo unspecified) | 18.4% (inactive)
COc1ccc(C(=O)O/N=C(\N)c2ccc(OC)c(OC)c2)c(OC)c1 | 34.8% (inactive)
O=C(NCC[C@@H]1CC[C@H](NC(=O)Nc2cc(F)ccc2F)[C@H](CO)O1)Nc1ccc(Cl)cc1 | 29.7% (inactive)
O=C(NCC[C@@H]1CC[C@@H](NC(=O)Nc2cc(F)ccc2F)[C@H](CO)O1)Nc1ccc(Cl)cc1 | -11.9% [at 16 µM] (inactive)
C[C@@H]1CN([C@H](C)CO)C(=O)c2c(c3ccccc3n2C)-c2ccccc2CO[C@H]1CN(C)C(=O)Nc1ccc2c(c1)OCO2 | -14.5% (inactive)
CC(C)c1ccc(NC(=O)c2ccccc2NC(=O)C2CCCCC2C(=O)O)cc1 (stereo unspecified) | 41% (inactive)
Cc1cccc(NC2SC(=O)N(c3ccccc3)C2=O)c1 (stereo unspecified) | 37.5% (inactive)
O=C(/C=C/NNC(=O)c1ccccc1O)c1ccccc1 | 4.98% [at 4.2 µM] (inactive)
CCn1c(CCNC(=O)c2cccs2)nnc1SCC(=O)Nc1nc(-c2ccccc2)cs1 | 32.7% (inactive)
C[C@@H]1CCCCO[C@@H](CN(C)C(=O)Nc2ccccc2)[C@@H](C)CN([C@@H](C)CO)C(=O)c2cc(NC(=O)Nc3ccc4c(c3)OCO4)ccc2O1 | 13.1% [at 16 µM] (inactive)
C[C@@H]1CCCCO[C@@H](CN(C)C(=O)Nc2cccc3ccccc23)[C@H](C)CN([C@H](C)CO)C(=O)c2cc(NC(=O)Cc3ccccc3)ccc2O1 | -4.4% [at 2.1 µM] (inactive)
Brc1ccc(N=C/C=C/C=C/Nc2ccc(Br)cc2)cc1 | 9.66% [at 4.2 µM] (inactive)
C[C@H](CO)N1C[C@H](C)[C@@H](CN(C)S(=O)(=O)c2cccs2)Oc2c(NC(=O)Nc3ccc4c(c3)OCO4)cccc2C1=O | -24.2% (inactive)
OC(c1ccccc1)c1ncc(-c2ccccc2F)[nH]1 (stereo unspecified) | -21.5% (inactive)
CCc1ccc(C(O)c2ncc(-c3cccc(F)c3)[nH]2)cc1 (stereo unspecified) | -31.3% (inactive)
COc1cccc(-c2cnc(C(O)c3ccc(F)cc3)[nH]2)c1 (stereo unspecified) | 32% [at 8 µM] (inactive)
Cc1ccc(S(=O)(=O)N2CCOCC2)cc1C(=O)Nc1ccc(-c2cn3ccsc3n2)cc1 | -8.19% (inactive)
CC(C)c1ccc(Nc2ncc3c(n2)CCN(C(=O)Nc2ccc(F)c(Cl)c2)C3)cc1 | 20.6% (inactive)

Compound | max activity
N#Cc1cccc(NC(=O)c2cc(C3CCCCN3S(=O)(=O)c3cccc4cccnc34)on2)c1 (stereo unspecified) | -16.3% (inactive)
O=C(Nc1ccc(F)c(Cl)c1)c1cc(C2CCCN(S(=O)(=O)c3cccc4cccnc34)C2)on1 (stereo unspecified) | 29.2% [at 16 µM] (inactive)
O=C1C2C(c3cccc(/C=C/c4ccccc4)c3)CC=CC2C(c2ccc3ccccc3c2)N1Cc1ccccc1 (stereo unspecified) | 17.2% (inactive)
COC(=O)c1ccc(-c2ccc(OC)c([C@H]3[C@H]4C=CC[C@@H](C)[C@@H]4C(=O)N3Cc3ccccc3)c2)cc1 | -14.1% (inactive)
CN(C)C(=O)CCc1ccc2c3c([nH]c2c1)[C@]1(CCc2ccccc2)[C@@H](C(=O)N2CCCCC2)C[C@H](CC(=O)NCCC2=CCCCC2)C(=O)N1CC3 | -35% [at 8 µM] (inactive)
C[C@H](CO)N1C[C@H](C)[C@@H](CN(C)C(=O)Nc2ccc3c(c2)OCO3)Oc2ncc(C#CC3(O)CCCC3)cc2C1=O | -4.31% [at 16 µM] (inactive)
C[C@H](CO)N1C[C@H](C)[C@H](CN(C)C(=O)Nc2ccc3c(c2)OCO3)Oc2c(NS(=O)(=O)c3ccccc3)cccc2C1=O | -12.7% (inactive)
C[C@@H]1CCCCO[C@H](CN(C)S(=O)(=O)c2cn(C)cn2)[C@@H](C)CN([C@@H](C)CO)C(=O)c2cc(NC(=O)Nc3ccc4c(c3)OCO4)ccc2O1 | -8.77% [at 8 µM] (inactive)
C[C@H](CO)N1C[C@H](C)[C@@H](CN(C)S(=O)(=O)c2cn(C)cn2)Oc2c(NC(=O)Nc3ccc4c(c3)OCO4)cccc2C1=O | -22.8% (inactive)
Cc1ccc(S(=O)(=O)N[C@H]2CC[C@@H](CCNC(=O)Nc3ccc(Cl)cc3)O[C@H]2CO)cc1 | -11.4% (inactive)
O=C(NCC[C@H]1CC[C@H](NC(=O)Nc2cc(F)ccc2F)[C@H](CO)O1)Nc1ccc(Cl)cc1 | 31.4% (inactive)
C[C@H]1CN([C@@H](C)CO)C(=O)c2c(c3ccccc3n2C)-c2ccccc2CO[C@H]1CN(C)C(=O)Nc1ccc2c(c1)OCO2 | -25.1% (inactive)
Cc1noc(C)c1NC(=O)N(C)C[C@@H]1Oc2ncc(C#CC3CC3)cc2C(=O)N([C@@H](C)CO)C[C@H]1C | 9.7% [at 8 µM] (inactive)
O=C(Cc1ccc(Cl)cc1)NC1CCCCCC1 | 37.5% (inactive)
CC(C)NC(=O)N(C)C[C@@H]1OCCCC[C@H](C)Oc2ccc(NC(=O)Nc3ccc4c(c3)OCO4)cc2C(=O)N([C@H](C)CO)C[C@@H]1C | 11.4% [at 0.5 µM] (inactive)
CS(=O)(=O)Nc1ccc(C2=NN(S(C)(=O)=O)C(c3cccs3)C2)cc1 (stereo unspecified) | 36.3% [at 16 µM] (inactive)
COc1ccc(S(=O)(=O)N2Cc3ccccc3CC2C(=O)Nc2ccc3c(c2)OCO3)cc1 (stereo unspecified) | 17% [at 4.2 µM] (inactive)
Cc1nc2cc(C(=O)O)ccc2s1 | 22% [at 16 µM] (inactive)
CN(C(=O)c1cc2c(s1)-c1ccccc1S(=O)(=O)C2)c1ccccc1 | 29.1% (inactive)

Compound | max activity
N=C1/C(=C/c2ccc(OCc3ccccc3)cc2)C(=O)N=C2SC(CC(=O)N3CCOCC3)=NN12 | 23.9% (inactive)
Cc1ccc(COc2ccccc2C(=S)N2CCCC2)cc1 | 28.7% (inactive)
C[C@H]1CN([C@@H](C)CO)C(=O)c2cccc(NC(=O)Nc3ccc(C(F)(F)F)cc3)c2O[C@@H]1CN(C)C | 14.9% [at 8 µM] (inactive)
C[C@H](CO)N1C[C@H](C)[C@H](CN(C)C(=O)Nc2ccc3c(c2)OCO3)OCc2ccccc2-c2c(n(C)c3ccccc23)C1=O | -46.6% (inactive)
CO[C@@H]1CN(C)C(=O)c2ccc(NC(=O)c3nc4ccccc4s3)cc2OC[C@@H](C)N(Cc2cccnc2)C[C@H]1C | 18.5% (inactive)
CO[C@@H]1CN(C)C(=O)c2ccc(NC(=O)c3nc4ccccc4s3)cc2OC[C@@H](C)N(Cc2ccncc2)C[C@H]1C | 38.8% (inactive)
C[C@@H]1CN([C@@H](C)CO)C(=O)c2cc(NC(=O)Cc3cn(C)c4ccccc34)ccc2O[C@H]1CN(C)C(=O)Nc1ccc2c(c1)OCO2 | 9.93% [at 8 µM] (inactive)
C[C@H](CO)N1C[C@H](C)[C@@H](CN(C)Cc2ccc(-c3ccccc3)cc2)Oc2ccc(NC(=O)CCCCCC(=O)Nc3ccccc3N)cc2CC1=O | 16.8% [at 16 µM] (inactive)
CCCNC(=O)Nc1ccc2c(c1)OC[C@@H](C)N(Cc1ccc(-c3ccccn3)cc1)C[C@@H](C)[C@H](OC)CN(C)C2=O | -20.1% (inactive)
CO[C@@H]1CN(C)C(=O)c2ccc(NC(=O)c3nc4ccccc4s3)cc2OC[C@@H](C)N(Cc2cncnc2)C[C@H]1C | 21% [at 16 µM] (inactive)
COc1cccc(C(=O)Nc2ccc3c(c2)OC[C@@H](C)N(CCc2ccccc2)C[C@@H](C)[C@H](OC)CN(C)C3=O)c1 | 9.35% [at 1 µM] (inactive)
CC(C)(C)C(=O)[C@H]1[C@H](c2ccccc2)[C@@]2(N=C(c3ccccc3)OC2=O)C2c3ccccc3C=NN21 (stereo partly specified) | 19% [at 16 µM] (inactive)
CC1CCCN(C(=O)c2ccc(Cl)c(S(=O)(=O)N3CCCCCC3)c2)C1 (stereo unspecified) | 6.03% [at 4.2 µM] (inactive)
O=C(NCCc1ccc(F)cc1)c1cccc(NC(=O)c2ccccc2)c1 | 21.2% (inactive)
O=C(CNc1ccccc1F)Nc1cccc2ccccc12 | -8.82% (inactive)
C[C@H]1CCCCO[C@H](CN(C)S(=O)(=O)c2cn(C)cn2)[C@@H](C)CN([C@@H](C)CO)C(=O)c2cc(NC(=O)Nc3ccc4c(c3)OCO4)ccc2O1 | -6.42% [at 0.5 µM] (inactive)
O=C(c1cc(COc2ccc(F)cc2F)on1)N1CC2C[C@@H]3CC1C[C@H](C2)C3 | 35.9% [at 16 µM] (inactive)
C[C@@H]1CN([C@H](C)CO)C(=O)c2cc(NC(=O)Nc3ccc4c(c3)OCO4)ccc2O[C@@H](C)CCCCO[C@@H]1CN(C)S(=O)(=O)c1cn(C)cn1 | -6.88% [at 1 µM] (inactive)
